The source of these data is PubChem BioAssay (Tox21).

Assay [1] concerns the target Progesterone receptor (Homo sapiens) (UniProt P06401). The experiment in a line: qHTS assay to identify small molecule agonists of the progesterone receptor (PR) signaling pathway (AID 1346784; calls by dose curve; further: on the % scale 0 is the no-effect control and ±100 the full control effect; nearly all actives have a fitted effect of over 30% in size). The method in brief:
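Fluorescence from LiveBLAzer B/G FRET substrate cleavage (2 hr, RT) reported PR activation in PR-UAS-bla HEK 293T cells treated 16 hr at 37C/5% CO2 with compounds; medium contained 2% charcoal-stripped FBS.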
Background: Quantitative high-throughput screening tests each substance at several concentrations.

The target is the same in assay [2]. The experiment in a line: qHTS assay to identify small molecule antagonists of the progesterone receptor (PR) signaling pathway (AID 1346795; active means well fitted inhibition curve with a large enough effect in the signal ratio in the repeat runs, not every such curve was filed as active; the % refers to the signal ratio; further: potency means the concentration at half of the fitted maximal effect). The method in brief: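 Fluorescence intensity measured 2 hr after adding beta-lactamase FRET substrate to PR-UAS-bla HEK293T cells that had been co-treated 16 hr with compound and 1 nM R5020 (final concentration) in 2% charcoal-stripped FBS.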

Assay [3] is described as follows: qHTS assay to identify small molecule antagonists of the TGF-beta/Smad signaling pathway - cell viability counter screen (AID 1346824). Further: on the % scale 0 is the no-effect control and ±100 the full control effect; nearly all actives have a fitted effect of over 50% in size. In a few lines:
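SBE-bla HEK 293T cells, incubated overnight, then compound plus 0.25 ng/mL TGF-beta1 (stock added) for 5 hr at 37 C. Viability was read in the same wells by CellTiter-Glo luminescence after 30 min at room temperature.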

A short description of assay [4]: qHTS assay to identify small molecule agonists of the TGF-beta/Smad signaling pathway - cell viability counter screen (AID 1346829). Further: top concentration of the series differs between compounds; on the % scale 0 is the no-effect control and ±100 the full control effect; nearly all actives have a fitted effect of over 45% in size. The method in brief: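 Same-well cytotoxicity: CellTiter-Glo added after the 2 hr room-temperature beta-lactamase substrate step, luminescence measured 30 min later; cells had 5 hr of compound at 37 C.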
Assay [5] in a line: qHTS assay to identify small molecule agonists of the TGF-beta/Smad signaling pathway (AID 1346859; active means well fitted activation curve with a large enough effect in the signal ratio in the repeat runs, not every such curve was filed as active; the % refers to the signal ratio; further: series mostly up to about 77 µM; on the % scale 0 is the no-effect control and ±100 the full control effect). In a few lines: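 After overnight seeding, SBE-bla HEK 293T cells are dosed with compounds in DMSO and kept 5 hr at 37 C, 5% CO2. LiveBLAzer-type FRET substrate is then applied for 2 hr at room temperature.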
Assay [6] addresses Thyrotropin-releasing hormone receptor (Homo sapiens) (UniProt P34981). The experiment in a line: qHTS assay to identify small molecule antagonists of the thyrotropin-releasing hormone receptor (TRHR) signaling pathway (AID 1346877; active means well fitted inhibition curve with a large enough effect in the repeat runs, not every such curve was filed as active; further: potency means the concentration at half of the fitted maximal effect). The method in brief: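 Kinetic fluorescence (3 min, 1 s resolution) following stimulation with TRH at 1 nM final; HEK293 cells bearing human TRHR; 5 min compound preincubation at RT; concentration-response over 15 points, triplicates.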

The target is the same in assay [7]. Put plainly: qHTS assay to identify small molecule agonists of the thyrotropin-releasing hormone receptor (TRHR) signaling pathway (AID 1346891; calls by dose curve;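 further: HEK293 cells expressing TRHR with calcium dye readout; series mostly up to about 58 µM; on the % scale 0 is the no-effect control and ±100 the full control effect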). The method in brief: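 Compounds were tested as agonists at 15 concentrations, in triplicate, on TRHR-Hek293 cells; calcium-sensitive dye fluorescence was recorded for 3 min following addition.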
Assay [8] is described as follows: Human pregnane X receptor (PXR) small molecule agonists, qHTS cell viability counter screen (AID 1346977). Further: nearly all actives have a fitted effect of over 50% in size. Further: potency means the concentration at half of the fitted maximal effect. On activity change, negative = cytotoxicity: on the % scale 0 is the no-effect control and ±100 the full control effect. In a few lines:
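Viability counter screen: CellTiter-Fluor signal in PXR-Luc HepG2 cells, 24hr compound exposure, 37C, 5% CO2.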

Assay [9] is described as follows: Caspase-3/7 induction in HepG2 cells by small molecules, qHTS assay (AID 1346978). Further: nearly all actives have a fitted effect of over 15% in size. Further: potency means the concentration at half of the fitted maximal effect. On caspase activation: on the % scale 0 is the no-effect control and ±100 the full control effect. The method in brief:
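Wild-type HepG2 cells, 2,000/well, settled 5 hr at 37 C and 5% CO2, then compound-treated for 17 hr; caspase-3/7 activity read by luminescent Caspase-Glo 3/7 after 30 min at room temperature.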

The nature of assay [10]: Caspase-3/7 induction in CHO-K1 cells by small molecules, qHTS cell viability counter screen (AID 1346979). Further: nearly all actives have a fitted effect of over 35% in size. Further: potency means the concentration at half of the fitted maximal effect. In a few lines:
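Viability readout by fluorescence (CellTiter-Fluor) on wild-type CHO-K1 cells exposed for 16hr at 37C and 5% CO2 to compounds delivered in DMSO; reagent incubated 1hr before reading.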

The nature of assay [11]: Caspase-3/7 induction in HepG2 cells by small molecules, qHTS cell viability counter screen (AID 1346981). Further: series mostly up to about 92 µM; on the % scale 0 is the no-effect control and ±100 the full control effect; nearly all actives have a fitted effect of over 30% in size. The method in brief: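 In this quantitative HTS counter screen, compounds delivered in DMSO were left on unmodified HepG2 cells for 16 hr at 37 C. Viability was then determined fluorometrically with CellTiter-Fluor, in parallel with caspase-3/7 induction in the same wells.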

The target in assay [12] is Nuclear receptor subfamily 1 group I member 2 (Homo sapiens) (UniProt O75469). The experiment in a line: Human pregnane X receptor (PXR) small molecule agonists, qHTS assay (AID 1346982). Further: nearly all actives have a fitted effect of over 35% in size. Further: potency means the concentration at half of the fitted maximal effect. The method in brief:
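Reporter HepG2 cells expressing PXR-Luc are cultured in charcoal-stripped FBS (5%), treated with compounds for 24 hr at 37 C, and assayed by ONE-Glo luminescence after 30 min at room temperature.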

Assay [13] deals with Cytochrome P450 2C19 (Homo sapiens) (UniProt P33261). Put plainly: Cytochrome P450 Family 2 Subfamily C Member 19 (CYP2C19) small molecule antagonists: luciferase reporter qHTS assay (AID 1671197). Further: nearly all actives have a fitted effect of over 65% in size. Further: potency means the concentration at half of the fitted maximal effect. In a few lines:
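Quantitative high-throughput screen of the Tox21 library using CYP2C19 with proluciferin substrate. Reaction: NADPH regeneration, 37C, 1 h, after 10 min compound preincubation at room temperature. Readout: luminescence.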

The nature of assay [14]: qHTS assay to identify small molecule antagonists of the progesterone receptor (PR) signaling pathway - cell viability counter screen (AID 1346798). Further: nearly all actives have a fitted effect of over 50% in size. Further: potency means the concentration at half of the fitted maximal effect. The method in brief: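 CellTiter-Glo luminescence; PR-UAS-bla HEK293T, 3,000 cells/well; compound + R5020, 16 hr, 37C/5% CO2; 30 min RT before read.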
Assay [15] in a line: qHTS assay to identify small molecule agonists of the progesterone receptor (PR) signaling pathway - cell viability counter screen (AID 1346799; calls by dose curve; further: nearly all actives have a fitted effect of over 45% in size; further: potency means the concentration at half of the fitted maximal effect). In a few lines:
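In parallel with the beta-lactamase readout, cytotoxicity toward PR-UAS-bla HEK293T cells was measured by CellTiter-Glo luminescence following 16 hr compound incubation in 2% charcoal-stripped FBS medium.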

Assay [16] can be described thus: Caspase-3/7 induction in CHO-K1 cells by small molecules, qHTS assay (AID 1346980). Further: on the % scale 0 is the no-effect control and ±100 the full control effect; nearly all actives have a fitted effect of over 15% in size. In a few lines: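 Wild-type CHO-K1 cells exposed to compounds for 17hr at 37 C, 5% CO2. Caspase-3/7 activity then measured by Caspase-Glo 3/7 luminescence after 30min at room temperature.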
The target of assay [17] is Nuclear receptor subfamily 1 group I member 2 (Rattus norvegicus) (UniProt Q9R1A7). Put plainly: Rat pregnane X receptor (rPXR) activation by small molecules, qHTS assay (AID 1346983). Further: on the % scale 0 is the no-effect control and ±100 the full control effect; nearly all actives have a fitted effect of over 20% in size. The conditions noted are these: rPXR luciferase reporter cells, One-Glo luminescence, 24 h; max activation: hits give high values. In a few lines:
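Cell-based rPXR activation assay: rPXR cells, 2,000 per well, rested 5hr at 37 C, then exposed to compounds in DMSO for 24 hr at 37 C. Luciferase activity read by One-Glo luminescence after 30 min at room temperature.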

Assay [18] addresses Nuclear receptor subfamily 1 group I member 2 (Homo sapiens) (UniProt O75469). Put plainly: CYP3A4 induction through human pregnane X receptor (PXR) by small molecules, qHTS assay (AID 1346984). Further: nearly all actives have a fitted effect of over 40% in size. Further: potency means the concentration at half of the fitted maximal effect. In a few lines:
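Induction measured in HepG2-based DPX-2 cells co-expressing human PXR and a CYP3A4 promoter-driven luciferase. After a 24-hour compound exposure, cells received CYP3A4 luciferin substrate at 3uM final for 3 hours, and light output was then recorded.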

Assay [19] has the same target. The experiment in a line: Human pregnane X receptor (PXR) activation by small molecules, qHTS assay (AID 1346985). Further: nearly all actives have a fitted effect of over 40% in size. Further: potency means the concentration at half of the fitted maximal effect. In a few lines: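 DPX-2 cells (HepG2 co-transfected with a PXR response element and a CYP3A4-promoter luciferase construct) were seeded at 2,000 per well, rested 5 hr at 37C, then exposed to DMSO-dissolved compounds for 24 hr. Activation was read as luciferase luminescence.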

The target in assay [20] is Cytochrome P450 2D6 (Homo sapiens) (UniProt P10635). Put plainly: Cytochrome P450 Family 2 Subfamily D Member 6 (CYP2D6) small molecule antagonists: luciferase reporter qHTS assay (AID 1671196). Further: nearly all actives have a fitted effect of over 50% in size. Further: potency means the concentration at half of the fitted maximal effect. In a few lines:
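Test chemicals meet CYP2D6 plus proluciferin substrate (10 min, RT); NADPH regenerating solution then drives turnover for 1 h. Detection reagent halts the reaction; luminescence measured after 20 min.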
(In general: In a reporter assay the amount or activity of a reporter protein is the signal.)

Values joined by “and” are separate entries in the source; they are usually repeats but may differ in a detail not shown here. Equal values may be shown once. Values without a mark were called inactive. Records with an inconclusive call do not appear. Active and inactive are the calls of the source. Unless noted, the call rests on the fitted dose curve; in most records, active means well fitted curve in the direction sought with a large enough effect in the repeat runs; inconclusive means weak or mixed curves; inactive means no such curve, though single readings can be large; an effect the other way counts as inactive or inconclusive.

Cytochrome P450 2C19 (Homo sapiens), sequence (P33261 whole entry, looked up): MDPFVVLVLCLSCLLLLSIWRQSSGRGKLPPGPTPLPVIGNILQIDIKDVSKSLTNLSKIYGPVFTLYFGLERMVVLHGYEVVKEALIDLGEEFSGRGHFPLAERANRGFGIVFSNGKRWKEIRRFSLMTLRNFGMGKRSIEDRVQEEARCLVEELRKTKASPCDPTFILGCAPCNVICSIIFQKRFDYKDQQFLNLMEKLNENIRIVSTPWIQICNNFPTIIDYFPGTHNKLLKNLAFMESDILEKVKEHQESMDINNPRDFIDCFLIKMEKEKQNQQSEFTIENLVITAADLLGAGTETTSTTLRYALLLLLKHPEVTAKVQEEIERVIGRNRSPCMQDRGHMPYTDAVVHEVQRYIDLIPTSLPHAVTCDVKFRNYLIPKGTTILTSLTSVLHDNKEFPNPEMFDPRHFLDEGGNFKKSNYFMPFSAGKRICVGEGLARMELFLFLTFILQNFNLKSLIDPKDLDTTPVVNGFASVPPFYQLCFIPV
Progesterone receptor (Homo sapiens), sequence (P06401 whole entry, looked up): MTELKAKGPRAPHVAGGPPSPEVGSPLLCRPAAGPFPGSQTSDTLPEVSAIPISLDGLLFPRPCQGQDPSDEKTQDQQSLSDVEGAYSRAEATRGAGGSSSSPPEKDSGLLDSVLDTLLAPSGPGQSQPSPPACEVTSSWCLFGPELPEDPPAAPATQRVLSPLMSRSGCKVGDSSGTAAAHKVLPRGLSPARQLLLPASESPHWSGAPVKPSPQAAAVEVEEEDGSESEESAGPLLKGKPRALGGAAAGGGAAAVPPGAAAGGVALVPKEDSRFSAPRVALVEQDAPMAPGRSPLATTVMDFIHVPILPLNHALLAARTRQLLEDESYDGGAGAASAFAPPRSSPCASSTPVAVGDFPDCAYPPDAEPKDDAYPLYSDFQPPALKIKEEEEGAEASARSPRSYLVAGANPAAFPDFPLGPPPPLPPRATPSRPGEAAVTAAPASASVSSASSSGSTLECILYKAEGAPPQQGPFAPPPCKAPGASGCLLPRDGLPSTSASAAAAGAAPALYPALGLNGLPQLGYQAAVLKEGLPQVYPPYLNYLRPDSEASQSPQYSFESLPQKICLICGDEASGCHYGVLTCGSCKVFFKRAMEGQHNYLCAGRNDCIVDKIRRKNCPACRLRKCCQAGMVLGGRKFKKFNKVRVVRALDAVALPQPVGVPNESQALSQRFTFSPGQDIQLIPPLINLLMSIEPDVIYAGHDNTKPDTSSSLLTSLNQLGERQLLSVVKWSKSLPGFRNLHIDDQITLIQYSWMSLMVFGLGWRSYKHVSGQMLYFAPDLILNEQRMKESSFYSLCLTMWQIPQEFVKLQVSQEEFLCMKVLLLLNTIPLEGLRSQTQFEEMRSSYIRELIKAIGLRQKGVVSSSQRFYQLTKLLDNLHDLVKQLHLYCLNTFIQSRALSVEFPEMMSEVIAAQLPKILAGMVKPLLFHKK
Thyrotropin-releasing hormone receptor (Homo sapiens), sequence (P34981 whole entry, looked up): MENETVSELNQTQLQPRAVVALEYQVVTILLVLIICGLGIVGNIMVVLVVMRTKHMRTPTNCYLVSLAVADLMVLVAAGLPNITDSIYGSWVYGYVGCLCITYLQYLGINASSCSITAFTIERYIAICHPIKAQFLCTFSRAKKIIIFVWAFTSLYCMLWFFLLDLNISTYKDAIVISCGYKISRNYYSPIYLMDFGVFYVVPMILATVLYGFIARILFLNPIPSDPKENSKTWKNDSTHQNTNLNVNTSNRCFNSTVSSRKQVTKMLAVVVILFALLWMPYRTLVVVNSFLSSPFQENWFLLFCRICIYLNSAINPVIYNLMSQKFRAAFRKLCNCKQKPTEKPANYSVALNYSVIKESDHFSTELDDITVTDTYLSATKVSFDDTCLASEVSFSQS
Nuclear receptor subfamily 1 group I member 2 (Rattus norvegicus), sequence (Q9R1A7 whole entry, looked up): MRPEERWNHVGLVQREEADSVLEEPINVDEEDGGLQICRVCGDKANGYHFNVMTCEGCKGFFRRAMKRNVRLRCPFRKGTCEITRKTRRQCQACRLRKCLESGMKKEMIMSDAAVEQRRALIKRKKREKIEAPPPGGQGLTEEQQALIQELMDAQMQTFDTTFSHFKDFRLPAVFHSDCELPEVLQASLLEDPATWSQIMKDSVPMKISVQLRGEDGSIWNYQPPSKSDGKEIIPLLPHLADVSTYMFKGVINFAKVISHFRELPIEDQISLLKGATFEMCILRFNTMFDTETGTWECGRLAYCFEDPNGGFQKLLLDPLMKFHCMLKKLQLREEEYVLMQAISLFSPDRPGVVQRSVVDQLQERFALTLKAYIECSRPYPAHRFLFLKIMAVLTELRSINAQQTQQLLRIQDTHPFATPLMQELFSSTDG
Cytochrome P450 2D6 (Homo sapiens), sequence (P10635 whole entry, looked up): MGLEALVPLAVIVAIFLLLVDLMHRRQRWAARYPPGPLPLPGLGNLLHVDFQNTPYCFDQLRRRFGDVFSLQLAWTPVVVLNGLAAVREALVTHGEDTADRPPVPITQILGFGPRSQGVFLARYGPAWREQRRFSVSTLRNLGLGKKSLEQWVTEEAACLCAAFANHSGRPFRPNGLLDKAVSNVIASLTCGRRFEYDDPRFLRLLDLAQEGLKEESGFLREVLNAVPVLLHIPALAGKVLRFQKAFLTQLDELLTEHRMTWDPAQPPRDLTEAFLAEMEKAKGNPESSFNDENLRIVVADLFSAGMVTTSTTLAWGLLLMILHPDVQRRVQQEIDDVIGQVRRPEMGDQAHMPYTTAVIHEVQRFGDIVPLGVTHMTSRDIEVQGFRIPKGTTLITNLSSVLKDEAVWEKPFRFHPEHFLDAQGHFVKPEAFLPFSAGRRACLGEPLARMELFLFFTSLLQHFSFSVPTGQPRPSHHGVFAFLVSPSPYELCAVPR
Nuclear receptor subfamily 1 group I member 2 (Homo sapiens), sequence (O75469 whole entry, looked up): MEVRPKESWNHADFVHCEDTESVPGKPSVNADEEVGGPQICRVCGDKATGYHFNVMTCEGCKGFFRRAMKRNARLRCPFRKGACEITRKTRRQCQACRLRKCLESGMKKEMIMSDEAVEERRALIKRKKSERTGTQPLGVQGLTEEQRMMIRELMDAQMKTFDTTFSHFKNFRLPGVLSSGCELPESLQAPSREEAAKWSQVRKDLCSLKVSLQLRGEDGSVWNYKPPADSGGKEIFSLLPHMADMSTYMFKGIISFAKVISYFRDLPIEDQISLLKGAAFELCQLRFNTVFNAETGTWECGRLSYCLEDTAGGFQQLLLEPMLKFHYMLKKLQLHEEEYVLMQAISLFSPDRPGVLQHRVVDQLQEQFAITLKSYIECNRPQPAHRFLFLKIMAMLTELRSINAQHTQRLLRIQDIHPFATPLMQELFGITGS

As to `CC(C)(c1cc(Br)c(O)c(Br)c1)c1cc(Br)c(O)c(Br)c1`, the molecule was classed as inactive in assay [1]. Moreover, the Potency in assay [2] was 13.6 µM (active) and 17.2 µM (active); in assay [6] it was 33.8 µM (active); in assay [10] it was 60.9 µM (active); in assay [12], 54.3 µM (active) and 60.9 µM (active) and 57.9 µM (active); in assay [13] it was 22.4 µM (active) and 35.5 µM (active). The Potency entry in [3], in assay [4], in assay [5], in assay [7], in assay [8] and in assay [9] was “inactive” each time. Also, the Potency result in assay [11] was “inactive”.

On to `COC(=O)CC(C)CCC=C(C)C` (centres undefined), for which the molecule was called inactive in assay [1]. In addition, the Potency result in [14], in assay [15], in assay [3], in assay [4], in assay [5] and in assay [6] was “inactive” throughout. Further, the Potency entry in assay [8], in [9], in assay [10], in [16], in [11] and in [12] was “inactive” throughout. The Potency result in assay [13] was “inactive”.

Take `N[C@@H](CSSC[C@H](N)C(=O)O)C(=O)O`: the values for the activation in assay [1], in assay [5] and in [12] were -4.21% [at 0.349 µM], 1.61% [at 0.29 µM] and -0.742% [at 0.349 µM], respectively. Also, in [3], the viability change, negative = cytotoxic was -1.61% [at 0.29 µM]. The activity change, negative = cytotoxicity in [4] was 1.93% [at 0.29 µM]; in [8] it was -23% [at 0.349 µM]; in [10] it was -1.36% [at 0.349 µM]; in assay [11], 6.72% [at 0.349 µM]. Besides, in [9], the caspase activation was 0.0664% [at 0.349 µM]. For the same molecule, the caspase-3/7 activation in assay [16] was 0.0732% [at 0.349 µM]. The max activation in assay [17] was -1.39%. In addition, the Potency entry in [18] and in assay [19] was “inactive” throughout. The values for the activity change, negative = inhibition in assay [20] and in assay [13] were -4.15% [at 0.435 µM] and -14.3% [at 0.435 µM], respectively.

Consider `C[C@H]1O[C@@H](O[C@H]2[C@@H](O)C[C@H](O[C@H]3[C@@H](O)C[C@H](O[C@H]4CC[C@@]5(C)[C@H](CC[C@@H]6[C@@H]5C[C@@H](O)[C@]5(C)[C@@H](C7=CC(=O)OC7)CC[C@]65O)C4)O[C@@H]3C)O[C@@H]2C)C[C@H](O)[C@@H]1O`, for which the molecule was classed as inactive in assay [1]. Besides, the Potency in assay [15] is 122 nM (active) and 191 nM (active). Also, the Potency entry in assay [8], in assay [9], in assay [10] and in [11] was “inactive” in each case. For the same molecule, the max activation in assay [17] was -1.12%.

For `CN(C)CCCN1c2ccccc2Sc2ccc(C(F)(F)F)cc21`, the call in assay [1] was inactive. For the same molecule, the Potency result in assay [15], in assay [3] and in assay [4] was “inactive” each time. In addition, the Potency was 0.617 µM (active) in assay [20] and 4.36 µM (active) in assay [13].

Take `CN(Cc1cc(Br)cc(Br)c1N)C1CCCCC1`: in assay [1], the result was inactive. For the same molecule, the Potency entry in assay [14], in assay [3], in assay [4], in [5], in assay [6] and in [7] was “inactive” throughout. For the same molecule, the Potency entry in assay [8], in assay [9], in assay [10], in [16] and in [11] was “inactive” in each case. The Potency in assay [12] is 13.3 µM (active); in assay [18], 14.1 µM (active); in assay [19], 8.91 µM (active); in assay [20], 0.0078 µM (active); in [13] it was 4.36 µM (active). The max activation in [17] is -3.03%.

On to `CCN(CC)CCOc1ccc(C(O)(Cc2ccc(Cl)cc2)c2ccc(C)cc2)cc1` (centres undefined), for which the outcome in [1] was inactive. For the same molecule, the Potency in assay [15] was 23.7 µM (active); in [8] it was 26.6 µM (active); in assay [9] it was 33.5 µM (active); in assay [10], 26.6 µM (active); in [12], 9.44 µM (active); in [13], 38.9 µM (active). The Potency entry in assay [5], in assay [6] and in assay [20] was “inactive” each time. Further, the max activation in [17] was -4.47%.

`C=CC(C)C#N` (centres undefined): the molecule was classed as inactive in assay [1]. For the same molecule, the Potency entry in assay [14], in [3], in assay [4], in assay [5], in assay [8] and in assay [9] was “inactive” each time. For the same molecule, the Potency entry in assay [10], in [16], in assay [12] and in assay [20] was “inactive” in each case.

For the molecule `CC(C)(c1cc(Br)c(OCCO)c(Br)c1)c1cc(Br)c(OCCO)c(Br)c1`, the Potency in assay [2] is 5.33 µM (active); in [14], 29.9 µM (active); in [15], 33.6 µM (active); in assay [12], 4.75 µM (active); in assay [13], 6.94 µM (active). In addition, the Potency entry in assay [3], in assay [4], in assay [5] and in assay [16] was “inactive” each time.
